Screening data from PubChem BioAssay.
In the library only some 2.3% were active in any assay of this set; here they are far more common.
Kir21 block: Kir2.1 (mouse) channel inhibition; P35561; HEK293-Kir2.1, FluxOR thallium flux fluorescence; stronger effect = lower value; B-score at 10 µM; 310,000 tested, 0.85% active; AID 1672;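 active = fluorescence ratio B-score at or below minus 3 SD of library scores, with starting-brightness B-score within 2 SD, cut at about -4.2 in these data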;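 also: channel flux triggered by added potassium and thallium sulfate stimulus; B-score of peak minus minimum fluorescence over baseline after thallium stimulus; more negative B-score means stronger Kir2.1 block with less thallium influx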
Target sequence (P35561 whole entry, looked up): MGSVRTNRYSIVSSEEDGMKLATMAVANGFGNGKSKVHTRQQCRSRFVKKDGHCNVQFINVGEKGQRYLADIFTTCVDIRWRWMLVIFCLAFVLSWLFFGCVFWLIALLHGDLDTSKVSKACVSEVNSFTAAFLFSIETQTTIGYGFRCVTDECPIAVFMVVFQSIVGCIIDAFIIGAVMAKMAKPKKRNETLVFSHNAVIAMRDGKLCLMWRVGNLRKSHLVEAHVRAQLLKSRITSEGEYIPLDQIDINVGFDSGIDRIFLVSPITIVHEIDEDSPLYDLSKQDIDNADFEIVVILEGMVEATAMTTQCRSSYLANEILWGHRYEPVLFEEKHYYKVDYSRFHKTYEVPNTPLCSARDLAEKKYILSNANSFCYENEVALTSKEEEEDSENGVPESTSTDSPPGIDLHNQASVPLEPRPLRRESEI
DNA FID counter: fluorescent intercalator displacement, NS3 helicase counter-screen; DNA fluorescent intercalator displacement, fluorescence; inhibition, % at 7.9 µM; 290,000 tested, 0.17% active; AID 1845; in the data active = inhibition above about 37%;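 also: 0% = vehicle and 100% = reference compound; higher means more ethidium bromide displaced from hairpin DNA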
PfM18AAP inh-1: PfM18AAP enzyme inhibition; recombinant PfM18AAP, H-Glu-NHMec fluorogenic cleavage; inhibition, % at 7.35 µM; 290,000 tested, 1.2% active; AID 1822;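 active = inhibition above the campaign mean inhibition over all tested compounds plus 3 SD, cut at about 28% in these data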;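 also: 0% = plate median of test compound wells and 100% = 2 mM ZnCl2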
Rce1 inh: inhibitors of yeast Ras-converting enzyme; Q03530; yeast membranes, quenched prenylated peptide cleavage fluorescence; calls only; 290,000 tested, 0.27% active; AID 2563;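 active = fall in fluorescence gain of 50% or more versus controls, with final raw signal at or below 3038400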;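 also: plate controls were neutral control wells for no effect and wells lacking membranes for full effect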
PfM18AAP inh-2: PfM18AAP inhibition, confirmation. shares compounds with PfM18AAP inh-1. recombinant PfM18AAP, H-Glu-NHMec fluorogenic cleavage. inhibition, % at 7.35 µM. 2,400 tested, 28% active;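 active = mean inhibition over replicate wells above the hit cutoff set for the earlier primary screen, cut at about 29% in these data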;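 also: 0% = median of test compound wells and 100% = 2 mM ZnCl2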
CTSL1 counter: Cathepsin L (human) inhibition, confirmation | shares compounds with PfM18AAP inh-1 | purified cathepsin L1, Z-Leu-Arg-MCA fluorescence | inhibition, % at 5.96 µM | 2,400 tested, under 10 active | AID 2178;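 active = average inhibition across replicates above the hit cutoff set in the earlier primary screen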;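 also: 0% = median of test compound wells and 100% = Z-Phe-Ala-diazomethylketone 1 µM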
Active calls of the source: *; i = inactive; x = not tested or not shown.

SMILES | Kir21 block | DNA FID counter | PfM18AAP inh-1 | Rce1 inh | PfM18AAP inh-2 | CTSL1 counter
Cn1c2c(c(=O)n(C)c1=O)C(C(F)(F)F)(C(F)(F)F)N=C(c1ccccc1Cl)N2 | -0.12 | -11 | -6 | i | x | x
Cc1ccc(-n2c(N)c(C(=O)N3CCN(C)CC3)sc2=S)cc1 | 1.9 | 13 | 59* | i | 19 | 1
O=S(=O)(Nn1cnnc1)c1ccccc1Cl | -1.2 | -1 | 36* | i | 43* | 0
OCCN1CCN(c2ncnc3sc4c(c23)CCCC4)CC1 | -0.66 | -2 | 5 | i | x | x
Nn1cnnc1N/N=C/c1ccc(Cl)c([N+](=O)[O-])c1 | -2.9 | 1 | 57* | i | -41 | -4
O=C(NNC(=O)c1cccc2ccccc12)c1ccc2c(c1)OCO2 | -13 | -3 | 10 | i | x | x
COc1ccc(NC(=O)c2c(NC(=O)CCC(=O)O)sc3c2CCCCC3)cc1 | -0.83 | -6 | 44* | i | -46 | -5
CCN1/C(=C2\C(=O)N(C)C(=S)N2C)C=Cc2cc(C)ccc21 | 0.69 | 6 | 34* | i | -13 | 5
O=C1c2ccccc2C(=O)N1CSc1ncccn1 | -0.76 | 0 | 46* | i | -58 | 2
COc1ccc(-n2ncc3c2CC(C)(C)CC3NC(=O)c2ocnc2C)cc1 (configuration not stated) | -1.8 | -51 | -2 | i | x | x
Nn1cnnc1N/N=C/c1ccccc1C(F)(F)F | 1.1 | 0 | 48* | i | -31 | 2
COc1cccc(NC(=O)CN2C(=O)CSc3nc(C)cc(C)c32)c1 | 0.51 | -9 | 1 | i | x | x
COc1ccc(N(CC(=O)NCc2ccccc2Cl)S(=O)(=O)c2c(C)noc2C)cc1 | -1.3 | -29 | 1 | i | x | x
CC1CCCCN1S(=O)(=O)Cc1ccccc1Cl (configuration not stated) | -0.19 | -6 | -5 | i | x | x
O=C1c2ccccc2C(=O)N1c1ncn[nH]1 | 1.7 | 4 | 44* | i | -4 | -2
CCOc1ccccc1C(=O)N/N=C/c1coc2ccc(Cl)cc2c1=O | 0.1 | -8 | 33* | i | -22 | 2
C/C(=N\Nc1ccc([N+](=O)[O-])cc1)c1ccc(N)cc1 | 0.65 | -1 | 33* | i | -18 | 6
CCOc1ccc(Br)cc1S(=O)(=O)Nc1ncn[nH]1 | -1.2 | -10 | 1 | i | x | x
O=c1[nH][nH]c(=S)n1-c1ccccc1C(F)(F)F | x | -14 | 61* | x | 18 | -3
CCOC(=O)c1sc(N/N=C/c2cc(Br)c(O)c(OC)c2)nc1C | -1.2 | 7 | 37* | i | 11 | -2
O=C(NN=C1CCC(=NNC(=O)c2ccccn2)CC1)c1ccccn1 | x | 3 | 32* | x | -17 | -1
O=[N+]([O-])/C(=C\Nc1ccccc1Cl)S(=O)(=O)c1ccccc1 | x | -1 | 1 | x | x | x
O=C(Nc1ncn[nH]1)c1ccccc1Br | 0.14 | -3 | 38* | i | 44* | -4
CN(C)CCNC(=O)C(=O)NCC1CCCN1S(=O)(=O)c1cccs1 (configuration not stated) | -0.54 | x | x | i | x | x
COCCCNC(=S)NNC(=O)c1cc(Cl)c(O)c(Cl)c1 | 0.67 | -1 | 47* | i | 19 | 4
SMILES | Kir21 block | DNA FID counter | PfM18AAP inh-1 | Rce1 inh | PfM18AAP inh-2 | CTSL1 counter
C#CCOCCOCCOCCNc1nc(N2CCN(C(=O)[C@H]([C@@H](C)CC)n3cc([C@@H](N)Cc4ccc(O)cc4)nn3)CC2)nc(N2CCN(C(=O)[C@H](Cc3cc4ccccc4[nH]3)n3cc([C@@H](N)C(C)CC)nn3)CC2)n1 (some centres not stated) | -0.9 | 34 | -3 | i | x | x
CC(=O)Nc1cccc(-c2nc3ccccc3[nH]2)c1 | -0.42 | -1 | -3 | i | x | x
Cn1cccc1C(=O)NCc1ccc(S(N)(=O)=O)cc1 | 1.7 | -2 | 4 | i | x | x
Cc1ccc(S(=O)(=O)N(CC(=O)NCCSc2ccccn2)c2ccccc2F)cc1 | -1.2 | -44 | 3 | i | x | x
CC(=O)Oc1ccc2c(=O)c(Oc3ccccc3)coc2c1OC(C)=O | 0.14 | -10 | 33* | i | 2 | 0
O=C(O)/C=C/C(=O)NCc1cn(-c2ccccc2)nc1-c1cccc(Br)c1 | -0.19 | -18 | 36* | i | -35 | -2
O=C(Nc1ccccc1)c1cc([N+](=O)[O-])ccc1Cl | 0.67 | x | x | i | x | x
O=C(NCc1ccccc1OC(F)(F)F)C1CCC(=O)N(CCc2ccccn2)C1 (configuration not stated) | -0.13 | -15 | -5 | i | x | x
Cc1ccc(C(C)C)c(OCCNS(C)(=O)=O)c1 | -0.3 | -5 | -3 | i | x | x
COc1ccccc1CCC(=O)OCC(=O)NC1CCCC1 | -1.2 | x | x | i | x | x
Oc1ccccc1Nc1nc(NCc2ccco2)c2ccccc2n1 | -0.14 | 19 | -26 | i | x | x
Cn1c(CSc2ncn[nH]2)nc2ccccc21 | -0.34 | 3 | 53* | i | 10 | -5
COCCC(=O)N1CCCC(C(=O)c2ccc(C(F)(F)F)cc2)C1 (configuration not stated) | -0.47 | -18 | -1 | i | x | x
Nn1cnnc1N/N=C/c1cccc(Cl)c1Cl | 0.35 | 1 | 52* | i | -46 | 4
CNC(=O)C1C(=S)NC(N)=C(C#N)C1c1ccccc1 (configuration not stated) | -0.57 | -3 | 47* | i | 23 | 0
CCN(CC)C(=O)c1sc2[nH]c(=S)n(-c3ccccc3)c(=O)c2c1C | 1.4 | -23 | -57 | i | x | x
O=C(NNc1ccc(-c2csnn2)cc1)c1ccccc1C(F)(F)F | -0.03 | 0 | 40* | i | 13 | 2
CN(CC(=O)Nc1n[nH]c(=S)s1)S(=O)(=O)c1cccc2cccnc12 | 0.25 | -8 | 51* | i | 21 | 0
COc1ccc2cc(/C=C/C(=O)N3CCN(CC(=O)N4CCCCCC4)CC3)ccc2c1 | 0.31 | -33 | -10 | x | x | x
Cc1ccc(-c2nnn(CC(=O)N(c3ccc(F)cc3)C(C(=O)NC3CCCC3)c3ccncc3)n2)o1 (configuration not stated) | 1.3 | -10 | -7 | i | x | x
Cc1ccc(NC(=S)Nn2cnnc2)c(C)c1 | -0.03 | -2 | 72* | i | 65* | 0
O=C(O)CCn1c2c(c3ccccc31)CCCC2 | -0.17 | -19 | 45* | i | -28 | 4
CCCCCC(=O)NNC(=S)NC(=O)c1cccc([N+](=O)[O-])c1 | 2.6 | 5 | 35* | i | -6 | 1
S=c1[nH]c(-c2ccccc2)cn1/N=C/c1cccs1 | -0.36 | -6 | 47* | i | 39* | 3
